Each structure is given as a SMILES string.
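Also: kd values determined as follow-up on hits from a single-replicate KINOMEscan panel screen.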

One test concerns T1, GRK3.
T1 construct: gene ADRBK2
`Nc1nccc2scc(-c3ccc4c(c3)CCN4C(=O)Cc3ccccc3)c12` [GSK2576924]: the Kd (in general, the concentration at which binding is half-saturated) was over 10000 nM.
`O=C(Nc1n[nH]c2nc(-c3ccccc3)c(Cl)cc12)C1CC1` [SB-734909] had a Kd of over 10000 nM.
In the case of `Cc1nn2c(=O)cc(N3CCOCC3)nc2n1Cc1cccc(Cl)c1Cl` [GSK2342769], the Kd was over 10000 nM.

Another test relates to GSK3A.
Consider `CCS(=O)c1ccc(-c2coc3ccc(-c4nnc(C)o4)cc23)cc1` (stereo not drawn), for which the Kd turned out to be 260 nM.
`O=C(Nc1n[nH]c2nc(-c3ccccc3)c(Cl)cc12)C1CC1` [SB-734909] yielded a Kd of 390 nM.
Compound `O=C(Nc1n[nH]c2nc(-c3ccccc3)c(Br)cc12)C1CC1` [SB-708998] gave a Kd of 410 nM.
Still for that read-out and setting: with `Nc1n[nH]c2nnc(-c3ccccc3)c(-c3ccccc3)c12` [GW554060] the figure was 300 nM.
Compound `COc1ccc(-c2coc3ccc(-c4nnc(SCc5cccc(C#N)c5)o4)cc23)cc1` had a Kd of 150 nM.
As for `CCCC(=O)Nc1n[nH]c2ncc(-c3cccc4ccccc34)cc12` [SB-642057], binding was put at a Kd of 360 nM.

For the origin of these results see paper PMC5540273 (PLoS ONE, 2017).
